Assay results as given in PubChem BioAssay (NCATS).
Records with an inconclusive call do not appear. The source made the active and inactive calls. Unless noted, calls come from the whole dose curve; as a rule, active = well fitted curve in the direction sought with a large enough effect; inconclusive = small, poorly fitted or top-dose-only effect, or another doubt; inactive = no such curve, though single readings can be large; an effect the other way counts as inactive or inconclusive.

How the values were obtained:
[1] = Cell Viability - BJ (AID 421; calls by dose curve;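 note: potency is the fitted concentration of half-maximal effect; cells exposed to compound for 40 hours at 37 °C before readout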); conditions: BJ fibroblast viability, qHTS
Procedure, shortened: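 Cytotoxicity as drop in intracellular ATP (CellTiter-Glo, 20 min RT) after 40 hr compound exposure of BJ fibroblasts at 37 °C. Titrations scaled between DMSO and 100 uM tamoxifen, Hill-fitted for AC50.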

[2] = Cell Viability - Jurkat (AID 426;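 active = dose-dependent loss of cell ATP signal giving a full or clear fitted curve, ranked by lower potency value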;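 note: potency is the fitted concentration of half-maximal effect; cells exposed to compound for 40 hours at 37 °C before ATP read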); conditions: qHTS
Procedure, shortened: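 Cytotoxicity taken as drop in cellular ATP (CellTiter-Glo luminescence, 20 min room temperature) after 40 hr, 37C treatment of 5000 Jurkat Clone E6-1 cells per well; concentration-response fitted with Hill equation for AC50.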

[3] = Cell Viability - HepG2 (AID 433; calls by dose curve;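 note: potency is the fitted concentration of half-maximal effect; cells exposed to compound for 40 hours; potency for ATP loss meaning cytotoxicity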); conditions: qHTS
Procedure, shortened: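 Cytotoxicity read as ATP loss (CellTiter-Glo luminescence) after 40 hr compound exposure of HepG2, 1500 cells/well, 37 °C. AC50 by Hill equation; 0% set by DMSO, 100% inhibition by 100 uM tamoxifen.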

[4] = Cell Viability - MRC5 (AID 434; calls by dose curve;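 note: potency is the fitted concentration of half-maximal effect; cells exposed to compound for 40 hours at 37 °C; potency reflects cytotoxicity seen as loss of intracellular ATP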); conditions: MRC5 lung fibroblast viability, qHTS
Procedure, shortened: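 AC50 values come from Hill-equation fits of intracellular ATP loss, measured by CellTiter-Glo luminescence. Normal lung fibroblasts (MRC5) had 40 hr compound treatment at 37 C, normalized between DMSO and 100 uM tamoxifen.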

[5] = molecular target: Mitogen-activated protein kinase 10 (Mus musculus) (UniProt Q61831); assay: JNK3 AlphaScreen Assay (AID 530; active = well fitted curve in either direction with a large enough effect, not every such curve was filed as active;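 note: kinase came from lysate of stimulated human HepG2 cells; signal reports phosphorylation of biotinylated GST-cJun 1-79 at Ser73 with 10 µM ATP; % is set by controls: 0 for no effect and ±100 for the full control effect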)
Procedure, shortened: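 qHTS titrations with 15 min compound pre-incubation before adding ATP (10 uM final). Read-out: AlphaScreen of Ser73-phosphorylated biotin-GST-cJun using HepG2 lysate JNK3 activated by IL-1β and TNFα.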

[6] = Cell Viability - N2a (AID 540); conditions: N2a mouse neuroblastoma cell viability; at 92.2 µM (top of the series);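 note: plate controls were DMSO alone for no effect and tamoxifen control for full effect; nearly all actives have a fitted effect of over 45% in size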
Procedure, shortened: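 CellTiter-Glo ATP luminescence, read 20 min after reagent at room temperature, reported viability following 40 h compound treatment at 37 °C. N2a mouse neuroblastoma cells seeded 1500/well; Hill equation gave AC50.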

[7] = Cell Viability - HUV-EC-C (AID 542);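 note: cells exposed to compound for 40 hours; % is set by controls: 0 for no effect and ±100 for the full control effect; nearly all actives have a fitted effect of over 35% in size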
Procedure, shortened: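 CellTiter-Glo luminescence measured ATP loss in HUV-EC-C cells (1000/well) after 40 hr compound exposure at 37 °C, in complete culture medium. Concentration-response data were Hill-fitted to give AC50.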

[8] = Cell Viability - Mesenchymal (AID 546);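 note: cells exposed to compound for 40 hours before reading; 0% = DMSO only and -100% = 100 µM tamoxifen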
Procedure, shortened: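 CellTiter-Glo luminescence (intracellular ATP, 20 min room temperature) after 40 hr compound exposure at 37 °C of 1000 glomerulus-derived human kidney mesenchymal cells/well; AC50 values obtained by fitting qHTS concentration-response data to the Hill equation.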

[9] = Cellular Toxicity (caspase-3) HepG2 (AID 654);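 note: cells exposed to compound for 16 hours before reading; 0% = DMSO alone and 100% = caspase signal from 100 µM tamoxifen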
Procedure, shortened: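 Caspase 3/7 activation is measured as a luminescence increase (aminoluciferin substrate) after 16 h compound exposure of human hepatocarcinoma HepG2 cells. AC50 values are Hill fits, scaled between DMSO baseline and 100 uM tamoxifen stimulation.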

[10] = Cellular Toxicity (caspase-3) HUV-EC-C (AID 656);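 note: 0% = DMSO basal and 100% = 100 µM tamoxifen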
Procedure, shortened: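 Luminescent Caspase-Glo 3/7 readout after 16 h, 37 °C compound exposure of HUV-EC-C endothelial cells, 1000 per well, complete medium. AC50 derived by Hill fitting, with DMSO as baseline and 100 uM tamoxifen as full activation.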

[11] = Cellular Toxicity (caspase-3) SHSY5Y (AID 657)
Procedure, shortened: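 Luminescent Caspase-Glo 3/7 read-out, 1 hr room temperature, follows 16 hours of compound treatment of SH-SY5Y cells at 37 °C. Normalization: DMSO basal, 10 uM staurosporine as 100%; AC50 values from Hill-equation concentration-response fits.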

[12] = Cellular Toxicity (caspase-3) BJ (AID 658);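 note: 0% = DMSO basal and 100% = 10 µM staurosporine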
Procedure, shortened: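 Caspase-Glo 3/7 luminescence, read 1 hr after reagent at room temperature, in normal BJ fibroblasts exposed 16 hours at 37 °C. AC50 values from Hill-equation concentration-response, scaled between DMSO basal and 10 uM staurosporine as 100%.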

[13] = Cellular Toxicity (caspase-3) MRC-5 (AID 659);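 note: 0% = DMSO basal and 100% = 10 µM staurosporine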
Procedure, shortened: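 Luminescent Caspase-Glo 3/7 read-out (1 h, room temperature) after a 16 h, 37 °C compound exposure of MRC-5 lung fibroblasts at 1500 cells/well. Concentration-response AC50 from Hill equation; 0% DMSO, 100% 10 uM staurosporine.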

[14] = Cellular Toxicity (caspase-3) Mesangial (AID 660);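 note: combined caspase 3 and 7 activity read by Caspase-Glo luminescence; cells exposed to compound for 16 h before the caspase read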
Procedure, shortened: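 Caspase 3/7 activation measured by Caspase-Glo 3/7 luminescence (20 min, room temperature) following 16 h exposure of mesangial cells (1000/well); AC50 from Hill-equation fit, normalized to DMSO and 100 uM tamoxifen.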

[15] = Cellular Toxicity (caspase-3) SK-N-SH (AID 661);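 note: 0% = DMSO basal and 100% = 10 µM staurosporine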
Procedure, shortened: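 Caspase 3/7 activation was read by luminogenic substrate cleavage after 16 hour treatment of SK-N-SH cells. Signal was scaled between DMSO and 10 uM staurosporine, and concentration-response data were fitted with the Hill equation for AC50.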

[16] = Cellular Toxicity (caspase-3) H-4-II-E (AID 663);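 note: cells exposed to compound for 16 hr before readout; 0% = DMSO basal and 100% = 100 µM tamoxifen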
Procedure, shortened: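 Caspase 3/7 activation measured by luminescent aminoluciferin substrate cleavage after 16 hr compound treatment of H-4-II-E cells in complete medium. Increase normalized between DMSO (basal) and 100 uM tamoxifen (100%); Hill-equation AC50 from concentration-response.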

[17] = Cellular Toxicity (caspase-3) N2a (AID 665);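 note: compound exposure lasted 16 h at 37 °C before readout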
Procedure, shortened: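 Caspase-3/7 activation measured as luminescence from Caspase-Glo reagent (1 h, room temperature) after 16 h compound exposure of mouse N2a cells. AC50 values from Hill-equation concentration-response, scaled between DMSO and 10 uM staurosporine.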

[18] = Cellular Toxicity (caspase-3) NIH 3T3 (AID 666);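 note: 0% = DMSO basal and 100% = 100 µM tamoxifen stimulation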
Procedure, shortened: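 Caspase-Glo 3/7 luminescence reported caspase activation in 1000 NIH 3T3 cells/well after 16 h compound exposure at 37 C. DMSO set basal and 100 uM tamoxifen set 100% stimulation; concentration-response modeled with the Hill equation for AC50.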

[19] = Cellular Toxicity (caspase-3) Renal Proximal Tubule (AID 667);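 note: cells exposed to compound for 16 hours at 37 °C before detection; 0% = DMSO basal and 100% = 10 µM staurosporine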
Procedure, shortened: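 Caspase 3/7 activation measured by luminescent aminoluciferin release in primary rat proximal tubule cells after 16 hr compound exposure at 37 °C. AC50 from Hill-fitted concentration-response, scaled between DMSO and 10 uM staurosporine.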

[20] = Confirmation and Secondary Assay for Modulators of Hemoglobin Beta Chain Splicing at IVS2 654 locus (AID 910);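 note: HeLa cells stably carrying EGFP split by mutant beta-globin IVS2-654 intron; per-well total GFP intensity by laser scanning cytometry after 2-day treatment; % of control where 0% means no effect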
Procedure, shortened: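 Readout: per-well total peak green fluorescence (488 nm ex, 500–520 nm em) from objects 5–250 µm, reflecting correct splicing of an EGFP-654 reporter. Compounds were applied for 2 days at 37 °C to overnight-plated HeLa EGFP-654 cells; controls were DMSO and 500 nM IVS2-654 PNA.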

[21] = Cell Viability - LYMP2-001 (AID 921);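 note: 0% = DMSO only and full inhibition = tetraoctylammonium bromide control wells; nearly all actives have a fitted effect of over 70% in size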
Procedure, shortened: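 Cellular ATP loss read by luciferase luminescence after 24 h compound exposure at 37 C in complete medium. LYMP2-001 lymphoblastoid cells, 2500/well; qHTS concentration-response data fitted with Hill equation for AC50.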

[22] = Confirmation and Secondary Assay for Modulators of Hemoglobin Beta Chain Splicing at IVS2 705 locus (AID 930);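 note: HeLa cells stably expressing the EGFP-705 splicing reporter; GFP fluorescence per well restored by corrected splicing of the IVS2-705 intron in EGFP; % of control where 0% means no effect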
Procedure, shortened: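 HeLa EGFP-705 reporter; 500 cells/well, o/n 37C 5% CO2; cpd 2 d; 488 ex/500-520 em laser scan; total peak GFP intensity/well. Ref: 500 nM […] antisense PNA.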

[23] = MultiTox-Fluor Cytotoxicity Assay - LYMP1-001 - Dead Cells (AID 946)
Procedure, shortened: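 Cytotoxicity as increased dead-cell protease fluorescence (bis-AAF-R110, 485/520 nm), read 60 min after MultiTox-Fluor reagent. Human lymphoblastoid line exposed 16 h; Hill-fitted AC50, with DMSO as 0% and 15 uM tetraoctylammonium bromide as 100%.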

Oc1c(Cl)c(Cl)c(Cl)c(Cl)c1Cl
inactive: Potency [1] > 92 µM | Potency [3] > 92 µM | Potency [4] > 92 µM | outcome [5] | outcome [7] | outcome [8] | outcome [9] | outcome [10] | outcome [11] | outcome [12] | outcome [13] | outcome [14] | outcome [15] | outcome [16] | outcome [17] | outcome [18] | outcome [19] | Potency [20] | outcome [21] | outcome [22] | Potency [23]
active: Potency [2] 47.6 µM | activity change, negative = cytotoxicity [6] -109%
